Where “and” joins values, the source holds several entries; their conditions need not be identical. Identical values can stand only once. The whole screen tested about 410,000 compounds, of which about 18,000 (4.4%) were called active. Another 7% or so got no clear call; they are omitted. The entries come from a sample that favours actives as a whole. A number with no mark means an inactive call. Cut-off read from the data, not from the text of the source: active = activity change below about -60%; inconclusive = no clear call, values can overlap the other calls; inactive = above about -39%.
% is set by controls: 0 for no effect and ±100 for the full control effect.

The nature of the experiment: qHTS Assay for inhibitors of the human cytomegalovirus (HCMV). The following applies: HFF cells, HCMV-luciferase reporter, 72 h; at 57.5 µM; active compounds read low. Put shortly:
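Luciferase read-out from HCMV-luciferase-infected HFFs (MOI 1 PFU/cell) 72 h post infection at 37C; compounds added after 16 h cell attachment; activity normalized between buffer-only basal and Salinomycin (10uM) inhibitor controls.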
(In general: In qHTS, concentration-response curves come from the screen itself.)
`Cn1ncc2c(Nc3cccc4ccccc34)ncnc21`: the activity change, negative = inhibition was 87.3%.
With `CC(C)CCOc1ccc(C(=O)C[N+]2(C)CCOCC2)cc1` the figure was -4.43%; with `Cc1nn(-c2nc(-c3ccccc3)cc(C(F)(F)F)n2)c(C)c1Cl`, -14.9%.
With `O=C(NNc1ccccc1Cl)C(O)(c1cccc(C(F)(F)F)c1)c1cccc(C(F)(F)F)c1` the figure was -100% (active).
With `COc1cc(OC)cc(C(=O)NCCc2csc3nc(-c4ccccc4F)nn23)c1` the figure was -6.5%; with `CC1=CC(=Cc2sc3ccccc3[n+]2C)C=C(C)O1`, -100% (active).
Take `CCOC(=O)C1CCCN(C(=O)Cn2ncc3c(C)n(Cc4ccc(F)cc4)c(C)c3c2=O)C1` (configuration not stated): the activity change, negative = inhibition is -24.7%.
As for `COc1cccc(NC(=O)Cn2c(=O)cc(C)c3c(C)nn(-c4cccc(F)c4)c32)c1`, the activity change, negative = inhibition was 2.05%.
With `NNC(=O)c1cnn(-c2ccccc2)c1C(F)(F)F` the figure was 6.26%; with `CCc1ccccc1NC(=O)/C(=C/c1ccccc1)c1ccccc1`, -13.4%.
As for `CCOC(=O)N1CCN(C(=O)COCc2cc(-c3ccc4c(c3)OCO4)on2)CC1`, the activity change, negative = inhibition is -33.7%.
With `COc1cc2c(cc1NC(=O)CN1CCN(S(=O)(=O)c3ccc(F)cc3)CC1)oc1ccccc12` the figure was 63.3%; with `CC(=O)c1ccc(NC(=O)c2sc3nc4n(c(=O)c3c2C)CCCCC4)cc1`, 23.1%; with `COCCn1c(C)cc(C(=O)CSc2nc3ccccc3c(=O)n2C(C)COC)c1C` (configuration not stated), -66% (active).
`COc1ccc(Cc2nc3ccc(C(=O)NCc4ccccc4C)cc3o2)cc1`: the activity change, negative = inhibition is -89.9% (active).
With `CCc1nn(CC(=O)N2CCN(c3cccc(C(F)(F)F)c3)CC2)c(=O)c2cc3occc3n12` the figure was -6.95%; with `CCC(=O)N1CCc2cc(S(=O)(=O)NC(C(=O)NCCc3ccc(C)cc3)C(C)C)ccc21` (configuration not stated), 12.8%; with `Oc1ccc(N2CCN(C(=S)NCc3ccccc3)CC2)cc1`, -63.6% (active).
With `CCCCCCNCCn1cnc2c(N)ncnc21` the figure was -40%.
With `COc1ccc(NC(=O)N(C)C[C@@H]2OCCCC[C@@H](C)Oc3ccc(NC(=O)NC4CCCCC4)cc3C(=O)N([C@H](C)CO)C[C@@H]2C)cc1` the figure was 1.75%.
Consider `CCS(=O)(=O)c1ncc(N(Cc2ccc(F)cc2)Cc2ccco2)c(C(=O)Nc2cc(C)ccc2C)n1`, for which the activity change, negative = inhibition is -29.7%.
With `O=C(Cc1csc(Nc2nc(=S)[nH]c3ccccc23)n1)NCCCN1CCN(c2cccc(Cl)c2)CC1` the figure was 2.37%; with `CCC(c1nc2ccccc2[nH]1)n1c(=O)c(-c2cccs2)nc2ccccc21` (configuration not stated), -2.85%.
With `COc1ccccc1N1CCN(CC(=O)Nc2ccnn2C2CCCC2)CC1` the figure was -12%; with `Cc1ccc(-n2cnc3cc(C(=O)NCCC4=CCCCC4)ccc32)cc1Cl`, -19.6%; with `Cc1ccc(NC(=O)c2nc(S(=O)(=O)Cc3cccc(C)c3)ncc2Cl)cc1`, -94.3% (active).
With `COc1cccc(NC(=S)NC(=O)c2c(Cl)c(C)nn2C)c1` the figure was 12.6%; with `CCc1cccc(C)c1Nc1c(-c2ccc(N(C)C)cc2)nc2ncccn12`, -14.5%; with `CCOc1ccccc1NC(=O)C1=C(C)Nc2ncnn2C1c1ccc(NC(C)=O)cc1` (configuration not stated), 4.88%.
Turning to `COc1ccc(-n2ccn(CC(=O)Nc3ccc(C)c(C)c3)c(=O)c2=O)cc1OC`, the activity change, negative = inhibition is -20.8%.
With `COCC(C)n1c(C)cc(C(=O)COc2ccc(C)nc2[N+](=O)[O-])c1C` (configuration not stated) the figure was -71.3% (active); with `Cc1ccc(-c2nn(CCC(=O)Nc3ccc(OC(F)(F)F)cc3)c(=O)c3ccccc23)cc1`, 0.866%; with `COc1ccc(Cn2ccn(Cc3cccc(OC)c3)c(=O)c2=O)cc1`, 6.59%.
In the case of `O=C(C1CCC1)N1CCc2cc(S(=O)(=O)NCc3cccnc3)ccc21`, the activity change, negative = inhibition is -32%.
For the compound `COc1cccc(CCNC(=O)c2cccc(NC(=O)C3=C(C)OCCS3)c2)c1`, the activity change, negative = inhibition is -34.7%.
With `Cc1n[nH]c(C)c1S(=O)(=O)N1CCCC(C(=O)NCC2COc3ccccc3O2)C1` (configuration not stated) the figure was -37.1%; with `CC(=O)N1CCc2cc(S(=O)(=O)Nc3ccccc3N3CCN(C)CC3)ccc21`, -37.8%.
With `CCC1CCCCN1CCCNC(=O)c1cc2c(Cl)nc3ccccc3c2s1` (configuration not stated) the figure was -99.5% (active).
With `Cn1c(=O)c2c(nc(NCCc3ccccc3)n2Cc2ccccc2)n(C)c1=O` the figure was -84.2% (active); with `COc1ccc(-c2nnc(SC(=O)N3c4ccccc4Sc4ccccc43)o2)cc1`, 10.6%; with `CC(=O)NC(CC(=O)Nc1ccc(S(=O)(=O)N2CCOCC2)cc1)c1ccccc1` (configuration not stated), 0%.
As for `COc1cc(C(=O)Nc2cc(C(F)(F)F)ccc2-n2cncn2)cc(OC)c1OC`, the activity change, negative = inhibition was -20%.
With `Cc1ccc(C)c(N2CCN(C(=O)C3CCC(CNS(=O)(=O)c4cccs4)CC3)CC2)c1` (configuration not stated) the figure was -30%.
`CCOc1ccc(N(CC)S(=O)(=O)N2CCCC(C(=O)NCc3ccc(Cl)cc3)C2)cc1` (configuration not stated): the activity change, negative = inhibition was -15.9%.
With `O=C(NC1(C(F)(F)F)NC(=O)N(Cc2cccnc2)C1=O)c1ccccc1Cl` (configuration not stated) the figure was -16%; with `Cc1ccc(C2c3[nH]c4ccccc4c3CCN2C(=O)c2cccc(C)c2)cc1` (configuration not stated), -22.4%.
With `Cn1c(=O)c2c(nc(Oc3ccc(C#N)cc3)n2Cc2ccc(Cl)cc2Cl)n(C)c1=O` the figure was -9.46%; with `CCOC(=O)c1cccc(NC(=O)Cn2cnc3nc4c(cc3c2=O)CCCC4)c1`, 4.14%.
With `COc1cccc(NC(=O)COc2cccnc2[N+](=O)[O-])c1` the figure was 9.93%.
For `COC(=O)c1ccc(C(=O)NC2CC(C)(C)Cc3c2cnn3-c2ccc(F)cc2)nc1` (configuration not stated), the activity change, negative = inhibition was 29.8%.
With `C=CCn1c(C)cc(C2=NNC(=NCC)SC2)c1C` the figure was -99.5% (active); with `Cc1cc(NC(=O)/C=C/C(=O)N(CC(=O)NC2CCCC2)c2ccc(F)cc2)no1`, 29.1%.
With `CCc1ccccc1NC(=O)CN(C)C(=O)c1cc(C2CC2)nn1-c1ccccc1` the figure was -18%; with `CCOC(=O)c1c(NC(=O)Cc2coc3ccc(CC)cc23)sc2c1CCC2`, 1.55%; with `CCC(=O)N(Cc1cc2ccccc2[nH]c1=O)c1ccc(OC)cc1`, 18.3%.
With `COc1ccc(-n2c(SCC(=O)Nc3sc4c(c3C#N)CCCC4)nnc2-c2ccc(O)cc2)cc1` the figure was -15.5%; with `COc1ccc(S(=O)(=O)NCC(c2ccc(N(C)C)cc2)N2CCCC2)cc1` (configuration not stated), -4.35%; with `O=C(Nc1cccc(S(=O)(=O)Nc2ccc(Cl)cc2)c1)c1ccc2c(c1)OCCO2`, -94.5% (active).
As to `CCc1ccc2ncc3c(-c4ccc(C)cc4)nn(CC(=O)NCc4ccccc4)c3c2c1`, the activity change, negative = inhibition was -6.71%.
With `CCN(CC)S(=O)(=O)c1ccc2c(c1)c(=O)c(C(=O)N1CCN(c3cccc(Cl)c3)CC1)cn2C`, the activity change, negative = inhibition is 11.7%.
With `COc1ccc(S(=O)(=O)NCc2ccc(C(=O)N(C)Cc3ccco3)cc2)cc1` the figure was -13.3%; with `COc1ccc(Cn2cc(C(=O)c3ccc(C)cc3)c(=O)c3cc(OC)c(OC)cc32)cc1`, -22.1%; with `COc1ccc(C(=O)Nc2ccc3nc(N4CCCCC4)cc(C)c3c2)cc1OC`, -31.4% and -29.2%.
With `O=C(Nc1ccc(OC(F)(F)F)cc1)c1ccc2c(c1)no[n+]2[O-]` the figure was -88.8% (active); with `NCCCCCC(=O)N/N=C/c1ccc2nccnc2c1`, -14.8%; with `COCCCNC(=O)c1c(NC(=O)c2cc(=O)c3cc(C)c(C)cc3o2)sc2c1CCCC2`, 11.5%.
With `O=C(Nc1nnc(-c2ccccc2F)s1)c1ccccc1F` the figure was 85%; with `COc1ccc(CCCNC(=O)C2Cc3c(-c4cccc(C(N)=O)c4)ccnc3O2)cc1` (configuration not stated), -20.5%; with `Cc1cc(C)nc(NS(=O)(=O)c2ccc(NC(=O)c3cc(=O)c4ccc(C)c(C)c4o3)cc2)n1`, -4.22%.
As to `CCOc1ccc(C(C(=O)NC2CCCC2)N(C(=O)c2snc(C(N)=O)c2N)C2CCCC2)cc1` (configuration not stated), the activity change, negative = inhibition is -24.5%.
With `Cc1ccc(C)n1-c1nnc(N2CCC(C(=O)NCc3ccc(F)cc3)CC2)s1` the figure was 29.6%.
With `Cc1ccc(C(=O)N/C(=C\c2cn(S(=O)(=O)N(C)C)c3ccccc23)C(=O)N2CCCC2)cc1` the figure was -95.9% (active).
With `CC(C)CNc1cccc2c1S(=O)(=O)N[C@H](CC(C)C)CO2` the figure was -24.9%; with `CCCc1ccc(OCc2ccc(C(=O)N/N=C/c3cccc([N+](=O)[O-])c3)o2)c(OC)c1`, -67.9% (active); with `CCOC(=O)NN1C(=O)c2ccccc2NC1c1ccccc1O` (configuration not stated), 54.6%.
As to `O=C(NCCc1ccc(C(F)(F)F)cc1)c1ccc2c(c1)OCO2`, the activity change, negative = inhibition is -38.1%.
With `Cc1cc(C)cc(NC(=O)Cn2nc(N3CCN(c4ccccc4)CC3)ccc2=O)c1` the figure was -10.6%.
With `COc1ccc(NC(=O)CSc2nc3ncccc3[nH]2)c(OC)c1` the figure was 9.48%; with `S=c1[nH]nc2c3c4c(sc3ncn12)CCCC4`, -26.7%.
For the compound `CCOc1ccc(-n2cnc3c(=O)[nH]c(N)nc32)cc1`, the activity change, negative = inhibition is 29.7%.
With `COc1ccc(CCNc2nc(-c3ccc(Cl)cc3)cc(C(F)(F)F)n2)cc1OC`, the activity change, negative = inhibition is -19.1%.
With `O=C(N/N=C/c1ccc([N+](=O)[O-])o1)c1cn(-c2ccccc2)nc1-c1ccc(F)cc1` the figure was -65.8% (active); with `Cc1nn(C(C)C(=O)Nc2ccc(C(C)C)cc2)c(=O)c2c1sc1ccccc12` (configuration not stated), -9.99%; with `Cc1cc(C)n(-c2nc(SCC(=O)N3CCCC3)c3c4c(sc3n2)CCCC4)n1`, -63.6% (active).
With `Cc1cc(C)n2nc(C(=O)Oc3ccc4c(c3)OCO4)nc2n1` the figure was 12.7%.
Take `CCc1ccc(NC(=O)C2CCCN2S(=O)(=O)c2ccc3nc(-c4ccccc4)[nH]c3c2)cc1` (configuration not stated): the activity change, negative = inhibition is -18.7%.
With `Cc1ccc(-c2noc(CSc3nnc(-c4ccc(Cl)cc4)n3C)n2)cc1` the figure was -12.3%.

The record behind these values is PubChem BioAssay AID1259415 (National Center for Advancing Translational Sciences (NCATS), 2018).
